Reference: PubChem BioAssay AID651768 (National Center for Advancing Translational Sciences (NCATS), 2012)
Out of some 360,000 compounds screened, about 1,700 (0.47%) were called active. Roughly 2% stayed inconclusive and do not appear here. This excerpt belongs to a sample that is enriched for actives. Unmarked numbers belong to inactive results. Calls come from the whole dose curve; as a rule, active = well fitted inhibition curve with a large enough effect; inconclusive = small, poorly fitted or top-dose-only effect; inactive = no such curve, though single readings can be large or run the other way.

These compounds were tested against Bifunctional 3'-5' exonuclease/ATP-dependent helicase WRN (Homo sapiens) (UniProt Q14191) (assay: qHTS for Inhibitors of WRN Helicase). Conditions: WRN helicase unwinding, fluorescent forked duplex, kinetic; series mostly up to 114 µM; activity change, negative = inhibition: at the top concentration.
Bifunctional 3'-5' exonuclease/ATP-dependent helicase WRN (Homo sapiens), sequence (Q14191 whole entry, looked up): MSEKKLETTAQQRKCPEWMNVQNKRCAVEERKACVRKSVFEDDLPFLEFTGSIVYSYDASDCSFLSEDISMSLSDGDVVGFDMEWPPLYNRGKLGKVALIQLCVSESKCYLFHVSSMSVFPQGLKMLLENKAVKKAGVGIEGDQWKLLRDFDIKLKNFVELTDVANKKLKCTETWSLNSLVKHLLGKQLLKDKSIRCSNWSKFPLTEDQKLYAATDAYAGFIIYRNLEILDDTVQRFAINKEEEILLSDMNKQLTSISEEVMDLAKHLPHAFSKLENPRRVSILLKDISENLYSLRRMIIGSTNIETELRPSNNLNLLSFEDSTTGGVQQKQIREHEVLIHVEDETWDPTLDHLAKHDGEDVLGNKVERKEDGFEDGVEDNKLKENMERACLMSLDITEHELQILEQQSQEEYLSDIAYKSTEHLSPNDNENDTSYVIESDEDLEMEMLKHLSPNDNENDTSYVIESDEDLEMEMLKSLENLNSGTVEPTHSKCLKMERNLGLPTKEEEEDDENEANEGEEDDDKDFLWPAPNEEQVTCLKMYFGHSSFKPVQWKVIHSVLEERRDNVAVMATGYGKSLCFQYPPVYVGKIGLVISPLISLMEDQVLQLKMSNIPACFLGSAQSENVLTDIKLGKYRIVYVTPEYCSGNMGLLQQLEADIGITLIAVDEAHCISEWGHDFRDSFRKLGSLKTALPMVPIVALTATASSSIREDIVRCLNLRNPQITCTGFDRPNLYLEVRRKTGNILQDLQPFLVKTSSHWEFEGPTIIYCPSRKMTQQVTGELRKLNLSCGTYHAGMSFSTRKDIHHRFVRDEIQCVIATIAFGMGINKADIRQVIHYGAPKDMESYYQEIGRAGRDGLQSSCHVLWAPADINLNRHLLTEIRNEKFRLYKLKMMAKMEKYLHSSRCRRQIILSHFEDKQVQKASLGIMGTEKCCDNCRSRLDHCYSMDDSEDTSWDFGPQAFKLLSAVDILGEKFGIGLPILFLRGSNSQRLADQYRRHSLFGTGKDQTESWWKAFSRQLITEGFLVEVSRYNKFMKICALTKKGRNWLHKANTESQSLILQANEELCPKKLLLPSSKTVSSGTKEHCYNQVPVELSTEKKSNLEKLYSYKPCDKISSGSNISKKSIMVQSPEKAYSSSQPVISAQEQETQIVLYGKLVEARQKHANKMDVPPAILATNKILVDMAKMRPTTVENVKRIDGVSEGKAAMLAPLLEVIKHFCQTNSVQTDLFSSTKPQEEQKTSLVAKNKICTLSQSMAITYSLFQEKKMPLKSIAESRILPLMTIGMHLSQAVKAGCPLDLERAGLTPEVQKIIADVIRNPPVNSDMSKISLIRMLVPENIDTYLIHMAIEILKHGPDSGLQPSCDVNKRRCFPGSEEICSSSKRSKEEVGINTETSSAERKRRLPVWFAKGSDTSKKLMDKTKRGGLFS
From the text: Inhibition of DNA repair is proposed as a strategy for combating cancer. Synthetic lethality is an approach that exploits preexisting DNA repair deficiencies in certain tumors to develop inhibitors of DNA repair pathways that compensate for the tumor-associated DNA repair deficiency. Because helicases play critical roles in the DNA damage response and in DNA repair, particularly in actively dividing and replicating cells, characterization of synthetic lethal relationships of DNA helicases may be of value in developing improved anticancer treatment strategies; moreover, small molecules that specifically target a given DNA helicase may be useful for understanding its role in cellular nucleic acid metabolism. The goal of this project is to identify small molecule, non-covalent chemical inhibitors of the Werner syndrome (WS) helicase (WRN), which plays an important role in cell proliferation, the replication stress response, and DNA repair. […] The WRN gene product that is defective in the chromosomal instability disorder has DNA helicase and exonuclease activities and interacts with a number of nuclear proteins to maintain genomic stability. We will employ an optimized high-throughput screening assay that utilizes a fluorescence intensity modulation scheme with a fluorophore and quencher positioned near one another within a duplex deoxyoligonucleotide that contains a single forked structure. After a high-throughput screen of the ~350,000-member Molecular Libraries Small Molecule Repository (MLSMR) collection, followed by data analysis and hit selection, a panel of confirmatory, as well as secondary and ternary, assays will be employed to identify high-confidence WRN inhibitors. Structure-activity relationships will be investigated for the top candidate inhibitor series through medchem expansion. These are the results of the primary screening campaign against the MLSMR. NIH Chemical Genomics Center [NCGC] NIH Molecular Libraries Probe Centers Network [MLPCN] MLPCN Grant: MH096530 Assay Submitter (PI): Robert Brosh, National Institute of Aging
Three muL of reagents (buffer in columns 3 and 4 as negative controls; WRN at 20 nM final concentration in columns 1 and 2 as positive controls; columns 5-48 as test reactions) will be dispensed into a 1536-well Greiner black plate via solenoid-valve based nanoliter dispensers. Compounds (23 nL each in columns 5-48) and control (23 nL each in column 2 as dose-response) will be transferred via a Kalypsys pintool equipped with a 1536-pin array. Plates will be incubated for 15 min at room temperature, and then 1 µL of substrate (100 nM forked duplex oligonucleotide and 2 mM ATP final concentrations) will be added to start reaction, and plate will be transferred into a ViewLux high-throughput CCD imager where reaction progress is measured in kinetic mode using standard red-fluorescence optics (excitation filter 525 nm, emission filter 598 nm).
% is set by controls: 0 for no effect and ±100 for the full control effect; potency is the fitted concentration of half-maximal effect.
Note: nearly all actives have a fitted effect of over 55% in size.

| SMILES | Potency | activity change, negative = inhibition |
| --- | --- | --- |
| CN(C)CC1CCCCC1OC(=O)c1ccc(Cl)c(Cl)c1 (stereo not given) |  | 9.28% |
| O=C1N=c2ccccc2=C/C1=C\c1c(O)[nH]c(=S)[nH]c1=O |  | -30.7% |
| COc1ccc(-c2nc(CS(=O)CC(=O)N3CCC4(CC3)OCCO4)c(C)o2)cc1 (stereo not given) |  | -1.12% |
| N#Cc1ccc(Cn2cc(C(=O)c3ccco3)c3ccccc32)cc1 |  | -15.2% |
| COc1ccccc1N=Nc1c(O)[nH]c(=S)[nH]c1=O |  | -24.1% |
| OCC#CC[N+]1(CC#Cc2ccccc2)CCCC1 |  | -12.6% |
| COC(=O)C[C@H]1CC[C@H]2NC[C@@H](O)COC[C@@H]2O1 |  | 2.11% |
| CCCOC(=O)C1C2c3ccccc3C(c3ccccc32)C1C(=O)O (stereo not given) |  | -3.12% |
| CC(=O)C1(O)CCC2C3CCC4=C(Cl)C(=O)CCC4(C)C3CCC21C (stereo not given) |  | 0.713% |
| O=C(O)COc1ccccc1/C=C1\C(=O)NC(=O)N(CCC2=CCCCC2)C1=O | 39.8 µM (active) |  |
| CC(=O)N1CN2CN(C(C)=O)CC(C(=O)c3ccc(Br)cc3)(C2)C1 |  | -1.58% |
| O=C1CC(=O)N(Cc2ccccc2)C(=O)N1CCCCCCN1C(=O)CC(=O)N(Cc2ccccc2)C1=O | 28.2 µM (active) |  |
| O=c1[nH]c(O)c(C=Nc2cc(F)cc(F)c2)c(=O)[nH]1 |  | 2.85% |
| O=C1NC(=O)N(c2ccc(F)cc2)C(=O)/C1=C/c1ccc2c(c1)CCCN2Cc1ccccc1 |  | -26.4% [at 57.1 µM] |
| CSC1=NP(=S)(SC)N(C)c2nc3n(c21)CCC3 (stereo not given) |  | 7.66% |
| O=C(CN1CCCC1=O)NCCc1ccccc1 |  | 0.395% |
| COc1ccc(N2C(=O)/C(=C/c3ccco3)C(=O)NC2=S)cc1 | 17.8 µM (active) |  |
| CC(C)(C)c1ccc(CN2C(=O)CN=C(c3ccccc3)c3ccccc32)cc1 |  | -15.4% |
| Cc1cccc(N2C(=O)NC(=O)/C(=C\c3cnn(-c4ccccc4)c3)C2=O)c1 | 50.1 µM (active) |  |
| O=c1[nH]c2ccccc2n1C1CCN(C(c2ccccc2)c2nnnn2Cc2ccccc2)CC1 (stereo not given) |  | -7.52% |
| CCOC(=O)[C@]12Cc3cc(OC)ccc3[C@H]1N(C(C)C)C(=O)c1ccccc12 |  | -1.64% |
| CC(Cc1ccccc1)NCCC(c1ccccc1)c1ccccc1 (stereo not given) |  | -1.92% |
| O=C1NC(=O)N(Cc2ccco2)C(=O)/C1=C\c1ccc(-c2ccc(F)cc2)o1 | 31.6 µM (active) |  |
| O=C(N/N=C/c1c(O)n(C2CC2)c(=S)[nH]c1=O)c1ccccc1 |  | -24% |
| CC1(C)C(c2ccccc2)=NC(c2cccnc2)=[N+]1[O-] | 50.1 µM (active) |  |

| SMILES | Potency | activity change, negative = inhibition |
| --- | --- | --- |
| O=C1NC(=O)N(c2ccccc2)C(=O)/C1=C/c1ccc([N+](=O)[O-])s1 | 28.2 µM (active) |  |
| C=CCN1C(=O)NC(=O)/C(=C/c2ccc(OCC(=O)Nc3ccc(C)cc3)cc2)C1=O |  | -8.42% |
| Cc1c(C(=O)O)cccc1-n1c(C)cc(/C=C2\C(=O)NC(=O)N(c3ccc4c(c3)OCO4)C2=O)c1C |  | -16.1% [at 11.6 µM] |
| COc1ccc(-n2nnnc2C(c2cccc3ccccc23)N2CCC(n3c(=O)[nH]c4ccccc43)CC2)cc1 (stereo not given) |  | -2.03% |
| COC(=O)C1=C(c2cccc(OCc3ccccc3)c2)C[C@@H]2CC[C@H]1N2C(=O)NNCc1ccccc1 |  | -8.99% |
| C=C(C)C1(CCCC)C(=O)NC(=S)NC1=O |  | 0.947% |
| CCOP(=O)(OCC)C(NC(=O)c1ccc(C)cc1)C(Cl)(Cl)Cl (stereo not given) |  | 13.7% |
| CCCCCCCCCCCCn1ccc(=N)cc1 |  | -5.13% |
| COc1ccc(-c2nn(CCC#N)cc2C(=O)Nc2ccc(C(C)=O)cc2)cc1 |  | 1.6% |
| CCOc1ccc(-c2cc(C)[n+](CCN(CC)CC)c(-c3ccc(OCC)cc3)c2)cc1 |  | -8.79% |
| O=C(O)CCn1cc(C=C2C(=O)NC(=S)NC2=O)c(-c2cccc(Br)c2)n1 | 31.6 µM (active) |  |
| Cc1ccc2c(c1)=C/C(=C\c1c(O)[nH]c(=O)[nH]c1=O)C(=O)N=2 | 39.8 µM (active) |  |
| O=c1c2ccccc2nc(CBr)n1-c1ccc(Cl)cc1 |  | 11.3% |
| CC(Cc1cccs1)NCc1ccc(Cl)cc1 (stereo not given) |  | -4.04% |
| O=C1NC(=O)N(CCc2ccc(F)cc2)C(=O)/C1=C/C=C/c1ccccc1 |  | -13.3% |
| COc1ccccc1N=C1SCCCN1C |  | 3.59% |
| CCOC(=O)[C@]12Cc3ccccc3[C@H]1N(C1CCCCC1)C(=O)c1cc(OC)ccc12 |  | -0.682% |
| O=C(Cc1ccc(Cl)cc1)NCCN1CCN(C(=O)Cc2ccc(Cl)cc2)CC1 |  | 5.8% |
| Clc1cccc(Cl)c1Cl |  | -11.3% |
| COc1ccc(CCn2c(O)c(C=NCCCn3ccnc3)c(=O)[nH]c2=O)cc1OC |  | 6.66% |
| COc1ccc(S(=O)(=O)NCc2ccc(C(=O)N3CCC4(CC3)OCCO4)cc2)cc1 |  | 3.75% |
| O=c1[nH]c(=S)[nH]c(O)c1/C=C1\C=Nc2ccccc21 | 50.1 µM (active) |  |
| CCCCCn1c(=O)c(C(=O)Nc2c(C)n(C)n(-c3ccccc3)c2=O)c(O)c2ccccc21 |  | -9.8% |
| CC(C)(C)[C@]1(O)C[C@@H]2OC(=O)C[C@@]23C(=O)O[C@@H]2OC(=O)[C@H](O)[C@]213 |  | -2.59% |
| COC(=O)CN(CCCl)P1(=O)OCCCN1CCCl (stereo not given) |  | 1.67% |
